# Assay outcomes as filed in PubChem.
# Rows were chosen to be rich in hits. Some 4.7% of all compounds tested hit in one or more screens of this group.
# D1 potentiator: Potentiators of Human D1 Dopamine Receptor: qHTS; D(1A) dopamine receptor (Homo sapiens), P21728; HEK293 TREx D1 cells, calcium flux, dopamine EC20 potentiation; potentiation, % at 10 µM; 0.036% of 360,000 active; AID 504651, 2011; in the data active = potentiation above about 30%; also: 0% is about no effect
# D1 antagonist: Antagonist of Human D 1 Dopamine Receptor: qHTS; D(1A) dopamine receptor (Homo sapiens), P21728; HEK293 TREx D1 cells, calcium flux, dopamine EC80; stronger effect = lower value; activity change, negative = inhibition, % at 10 µM; 3.2% of 360,000 active; AID 504652, 2011; in the data active = activity change below about -30%; also: % is scaled to controls: 0 for no effect and ±100 for the full control effect
#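 Using tetracycline-induced force-coupled D1 Hek293 cells and a calcium dye, signals were followed for 180 s after compound, then for 180 s after EC80 dopamine, to detect inhibitors.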
# TRHR agonist: qHTS for Small Molecule Agonists and Allosteric Enhancers of Human TRH Receptor: Primary Screen for Agonists; Thyrotropin-releasing hormone receptor (Homo sapiens), P34981; TRHR cells, calcium flux fluo-8, FDSS agonist mode; activation, % at 2 µM; 0.18% of 360,000 active; AID 493084, 2011; also: 0% is about no effect
# Target sequence (P34981 whole entry, looked up): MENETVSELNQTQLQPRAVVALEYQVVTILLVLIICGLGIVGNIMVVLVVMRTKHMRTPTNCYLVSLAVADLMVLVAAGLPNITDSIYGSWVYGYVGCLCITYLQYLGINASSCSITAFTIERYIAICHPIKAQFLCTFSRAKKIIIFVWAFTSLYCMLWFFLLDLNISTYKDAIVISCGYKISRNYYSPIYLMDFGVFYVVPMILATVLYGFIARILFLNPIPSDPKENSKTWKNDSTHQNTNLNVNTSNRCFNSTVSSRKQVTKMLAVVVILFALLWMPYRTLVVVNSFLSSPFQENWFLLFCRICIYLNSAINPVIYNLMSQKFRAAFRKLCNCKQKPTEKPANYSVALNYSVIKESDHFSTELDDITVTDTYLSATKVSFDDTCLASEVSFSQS
#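 TRHR-expressing cells loaded with fluo-8 calcium dye; 23 nL library compound pin-transferred, kinetic FDSS fluorescence (Ex 480/Em 530) recorded about 180 s for agonist-induced calcium release, before a 10 nM TRH EC20 addition for potentiator mode.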
# D1 ag: Allosteric Agonists of the Human D1 Dopamine Receptor: qHTS; D(1A) dopamine receptor (Homo sapiens), P21728; HEK293 T-REx D1 cells, calcium flux, agonist mode; activation, % at 2 µM; 1% of 360,000 active; AID 504660, 2011; also: 0% is about no effect
#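 Inducible HEK293 T-REx D1 cells, force-coupled to calcium signalling, were plated at 4000 cells/well with tetracycline and held overnight at 30 C. After no-wash calcium dye loading, compound-evoked calcium rise over 180 s flagged agonists.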
# TRHR enhancer: qHTS for Small Molecule Agonists and Allosteric Enhancers of Human TRH Receptor: Primary Screen for Enhancers; TRHR cells, fluo-8 calcium fluorescence, EC20 TRH enhancement; enhancement, % at 2 µM; 0.66% of 360,000 active; in the data active = enhancement above about 30%; also: 0% is about no effect
#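 Enhancer read-out: after compound pinning and an initial kinetic agonist-mode read, an EC20 of TRH (10 nM final) was injected and fluo-8 calcium signal (Ex 480/Em 530) followed at 1 s/cycle for 100 cycles in TRHR-expressing cells.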
# Active calls of the source: *; . = no result shown; ! = not confirmed by another sample. Rule as the data show it, unless noted: active = activation above about 30%; inactive = the rest.
SMILES,D1 potentiator,D1 antagonist,TRHR agonist,D1 ag,TRHR enhancer
O=C(Nc1c2c(nn1-c1ccccc1)CS(=O)(=O)C2)c1ccc2c(c1)OCO2,-2.2,-8.5,0.9,3.4,8.8
CS(=O)(=O)N(CC(=O)NCCc1ccccc1)C1CCCCC1,-0.1,.,0.4,-2.4,40.4*
CN(C)c1nc(NCc2ccccc2)nc(SCC(=O)Nc2ccc(Cl)c(Cl)c2)n1,2.4,8.1,1.4,6.4,-4.3
Cc1ccc2cc3cc(C(=O)Nc4ccc(F)cc4Cl)oc3nc2c1,-1.9,-6.6,0.3,3.9,-1.3
COc1cccc2cc(-c3ccccc3)c(=O)oc12,-4.0,-31.1*,-1.0,-1.4,2.3
CC1CC(C)CN(CCCNC(=O)c2cc3c(s2)-c2ccccc2OC3)C1 (configuration not stated),-1.9,1.0,1.8,7.3,9.0
CN(C)/C=C1\C=C2C(=O)c3ccccc3N2C1=O,1.8,-62.3*,249.2*,335.0*,31.1*
O=C(NCc1ccc2c(c1)OCO2)c1ccc(CS(=O)(=O)c2ccc(Br)cc2)o1,.,-25.0,-0.6,35.8*,6.2
CCn1c(SCC(=O)N(C)C2CCS(=O)(=O)C2)nnc1-c1ccccc1 (configuration not stated),-12.8,-64.5*,-1.0,1.5,10.8
CCC(=O)c1ccc(OCC(=O)NC2(C#N)CCCCC2)cc1,-3.0,0.2,0.4,3.5,0.4
COc1ccc(NS(=O)(=O)c2cccc(C(=O)N3CCN(Cc4ccc5c(c4)OCO5)CC3)c2)cc1,-8.9,-61.2*,0.2,6.1,-0.7
CCN(CC)c1ccc(NC(=O)c2ccc3c(c2)OCO3)c(C)c1,-6.3,-40.7*,-0.3,3.9,-2.8
O=C(Nc1nccs1)c1ccc(COc2c(F)c(F)cc(F)c2F)cc1,6.4,-11.6,3.2,12.5,-7.0
O=C1NC2(CCCCCC2)C(=O)N1Cc1ccccc1F,1.6,-32.5*,-0.8,2.7,1.8
Cc1ccccc1CNC(=O)CN1C(=O)C2CCCCN2c2ccc(C(=O)N3CCCC3)cc21 (configuration not stated),-0.3,5.8,-0.8,-0.3,3.4
Cc1ccc(NC(=O)c2ccccc2OCC(=O)Nc2ccccc2F)cc1S(=O)(=O)N(C)C,-0.8,-38.1*,1.8,3.0,5.7
CCc1ccc(NS(=O)(=O)c2ccc3[nH]cc(C(=O)NCc4ccc(C)cc4)c(=O)c3c2)cc1,7.4,17.2,1.6,4.3,4.8
OC(CNCCc1ccc(Cl)cc1)COc1cc(Cl)ccc1Cl (configuration not stated),5.2,-4.5,1.6,35.0*,3.9
COc1ccc(-n2c(=O)c3c(c4cc(OC)ccc4n3C)n(CC(=O)N3CCCC3)c2=O)cc1,0.1,1.4,-0.4,-2.4,0.4
CC(C)n1cc(CN2CCCC(CNS(=O)(=O)c3cccc4cccnc34)C2)cn1 (configuration not stated),-10.5,-48.7*,0.6,1.3,3.6
COc1cccc(CC(=O)OC(C)C(=O)Nc2ccc(Cl)cn2)c1 (configuration not stated),-2.0,-34.8*,-0.9,3.9,-4.8
O=C(NCCCN1CCCC1=O)c1cccc(S(=O)(=O)N2CCN(c3ccccc3)CC2)c1,-4.3,-44.1*,-0.3,1.3,13.8
COc1cc2[nH]c(=O)n(CCCCCC(=O)NCCc3ccccc3)c(=O)c2cc1OC,0.9,-11.5,0.0,-1.3,-2.4
Cc1ccc(S(=O)(=O)N2CCC(C(=O)Nc3ccc(C)c(Cl)c3)CC2)cc1,-5.0,-39.0*,-0.9,14.4,5.9
CCOC(=O)CSC1=NC(=O)/C(=C/c2ccc(OC)cc2)S1,-7.8,-36.9*,0.6,6.3,-0.1
SMILES,D1 potentiator,D1 antagonist,TRHR agonist,D1 ag,TRHR enhancer
COc1ccc(N2C(=O)CSC23C(=O)N(CC(=O)NC2CCCCC2)c2ccccc23)cc1 (configuration not stated),-1.1,8.0,-0.4,0.8,-9.1
COc1cccc(N=Nc2c(C)[nH]n(-c3ccccc3)c2=O)c1,8.7,1.2,0.2,2.6,3.3
CC(C(=O)NCCSCc1cccc(Cl)c1)N(c1ccccc1)S(C)(=O)=O (configuration not stated),-6.6,-32.2*!,-0.4,15.6,-0.7
COc1ccc(OC)c(S(=O)(=O)NC2CCN(Cc3ccccc3)CC2)c1,8.3,-2.5,0.3,2.6,-3.4
Cc1ccc(CNC(=O)CCCCCn2c(=O)c3sccc3n(CC(=O)Nc3c(C)cc(C)cc3C)c2=O)cc1,1.5,-10.3,-0.8,-2.4,-0.2
O=C(CSc1nnc(-c2cccnc2)o1)Nc1ccccc1F,-8.3,-9.6,0.4,0.3,-13.4
Cc1c(Cl)cccc1Nc1nc(N)nc(CN2CCc3ccccc3C2)n1,-7.2,-5.8,0.0,2.6,13.0
COc1ccc(NC(=O)CCS(=O)(=O)c2ccc(Br)s2)cc1,-4.3,-37.4*,-0.8,0.1,3.9
COC(=O)Cc1ccc(NC(=O)c2ccc3c(c2)C(=O)N(CC2CCCO2)C3=O)cc1 (configuration not stated),-8.7,-3.4,1.4,8.4,-3.1
Cc1cc2c(s1)c1cnn(Cc3ccccc3C)c(=O)c1n2C,2.4,10.7,-0.2,13.6,-0.4
Cc1cccc(C)c1NC(=O)CN1CCN(CCCC(c2ccc(F)cc2)c2ccc(F)cc2)CC1,-5.9,-53.1*,0.8,8.2,0.3
COc1ccccc1CNCC(O)Cn1c2ccccc2c2ccccc21 (configuration not stated),-4.8,-10.2,6.2,89.9*,12.8
CCOC(=O)C1=C(O)/C(=C\c2cc(C)n(-c3ccccc3F)c2C)N=C1C,-4.0,-0.2,0.9,3.9,-7.6
CN(C)CCCNC(=O)C(=O)Nc1ccc2c(c1)N(S(=O)(=O)c1cccs1)CCC2,-5.2,7.5,-0.1,4.8,29.4
COc1ccc(-c2csc(-c3nc(-c4ccc(Br)s4)cs3)n2)cc1F,0.7,-3.8,0.7,0.8,2.6
CCOc1ccc(-c2c(C(=O)N/N=C/c3ccc(C)o3)nnn2-c2nonc2N)cc1,-0.8,-8.5,0.1,-0.4,9.1
COCCOC(=O)C1=C(C)N=C2SCCC(=O)N2C1c1ccc(OCc2ccccc2)c(OC)c1 (configuration not stated),-0.8,4.6,0.0,4.1,3.4
CCCCCCn1c(=O)[nH]c2nc3cc(N)c(C)cc3nc2c1=O,-1.4,-6.5,-0.8,294.5*,22.6
CN(C(=O)c1ccc(OC2CCN(S(=O)(=O)N(C)C)CC2)cc1)C1CCCCC1,-7.2,-0.6,0.7,3.9,-10.7
COc1cccc(CN(C(=O)c2cccc(C)c2)C2CCS(=O)(=O)C2)c1 (configuration not stated),-0.3,-3.4,-0.9,-1.3,0.4
O=C(Nc1ncccc1Cl)C1COc2ccccc2O1 (configuration not stated),-6.8,8.8,-0.1,47.5*,-3.5
